# Assay outcomes from PubChem.
# miR-21 act: qHTS Assay for Modulators of miRNAs and/orActivators of miR-21. 340,000 tested, under 10 active. Potency, µM (highest dose often 38.3 µM), without a hit: at the top dose activity change, positive = activation, actives largely listed as activators. HeLa miR-21 FLuc reporter, luciferase, 48 h. AID 2288, 2010;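 note: % of control where 0% means no effect; miR-21 action dims this reporter so a rising signal means less miR-21 action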
#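 Compounds were titrated across several concentrations (up to approximately 40 uM) and incubated 48 hours with HeLa miR-21-FLuc reporter cells (miR-21 target sequence downstream of FLuc, endogenous miR-21). Readout was firefly luciferase luminescence after lytic detection reagent.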
# DT40 TDP1 no CPT: qHTS for Inhibitors of human tyrosyl-DNA phosphodiesterase 1 (TDP1): qHTS in cells in absence of CPT; DT40 Tdp1-/- hTDP1 cells, no CPT, ATP luminescence, 48 h; Potency, µM (doses to about 46.2 µM), without a hit: at the highest dose activity change, negative = growth inhibition, usual class: inhibitors; 15% of 420,000 active; note: potency is the fitted concentration of half-maximal effect; % is set by controls: 0 for no effect and ±100 for the full control effect; nearly all actives have a fitted effect of over 55% in size
#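 DT40 Tdp1-/-;hTDP1 cells, no CPT (DMSO vehicle only), 400 cells/well; compounds pin-transferred; ≥48 hr, 37 °C; CellTiter-Glo 30 min RT dark, luminescence read.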
# uPA generation: qHTS for Inhibitors of Cell Surface uPA Generation; cell surface uPA generation assay, qHTS; Potency, µM (highest dose often 38.3 µM), inactives show at the highest dose activity change, negative = inhibition, usual class: inhibitors; 0.31% of 330,000 active; active = well fitted inhibition curve with a large enough effect; inconclusive = small, poorly fitted or top-dose-only effect; inactive = no such curve, though single readings can be large or run the other way; tested in mouse RAW 264.7 cells; note: potency is the fitted concentration of half-maximal effect; % is set by controls: 0 for no effect and ±100 for the full control effect; nearly all actives have a fitted effect of over 55% in size
# TDP1 inh: qHTS Assay for Inhibitors of Tyrosyl-DNA Phosphodiesterase (TDP1). AID 485290, 2010. Tyrosyl-DNA phosphodiesterase 1 (Homo sapiens), Q9NUW8. 0.28% of 350,000 active. recombinant TDP1, AlphaScreen DNA substrate cleavage. Potency, µM (series often up to 130 µM), for the others: top-dose activity change, negative = inhibition, usual class: inhibitors; note: potency is the fitted concentration of half-maximal effect; % is set by controls: 0 for no effect and ±100 for the full control effect; nearly all actives have a fitted effect of over 40% in size
# Target sequence (Q9NUW8 whole entry, looked up): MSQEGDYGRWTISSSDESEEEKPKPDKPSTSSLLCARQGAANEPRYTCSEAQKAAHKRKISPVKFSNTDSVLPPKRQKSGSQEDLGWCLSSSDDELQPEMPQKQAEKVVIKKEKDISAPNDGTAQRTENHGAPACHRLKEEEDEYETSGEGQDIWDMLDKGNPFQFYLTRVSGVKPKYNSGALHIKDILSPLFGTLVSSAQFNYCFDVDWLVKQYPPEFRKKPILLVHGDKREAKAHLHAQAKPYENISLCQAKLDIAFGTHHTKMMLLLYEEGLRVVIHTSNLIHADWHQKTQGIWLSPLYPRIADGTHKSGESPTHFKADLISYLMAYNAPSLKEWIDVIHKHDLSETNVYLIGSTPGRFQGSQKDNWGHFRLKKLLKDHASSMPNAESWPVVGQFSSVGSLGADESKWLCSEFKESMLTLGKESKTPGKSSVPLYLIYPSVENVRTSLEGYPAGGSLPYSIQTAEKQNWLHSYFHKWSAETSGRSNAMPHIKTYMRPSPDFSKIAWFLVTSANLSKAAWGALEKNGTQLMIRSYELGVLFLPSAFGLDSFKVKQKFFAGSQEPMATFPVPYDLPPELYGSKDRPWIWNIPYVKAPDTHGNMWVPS
#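 Recombinant E. coli-expressed Tdp1 (1 nM) preincubated with compound 15 min at RT, then 5'-biotin/3'-phosphotyrosine-FITC DNA substrate (15 nM) added for 5 min. AlphaScreen beads (10 ug/ml) added, 10 min RT; tyrosine-FITC cleavage read as signal loss.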
# DT40 TDP1 CPT: qHTS for Inhibitors of human tyrosyl-DNA phosphodiesterase 1 (TDP1): qHTS in cells in presence of CPT; chicken DT40 Tdp1-/-;hTDP1 cells + 20 nM CPT, ATP luminescence, 48 h; Potency, µM (titrated, usually from 46.2 µM), for inactives: at the highest dose activity change, negative = growth inhibition, actives largely listed as inhibitors; 12% of 420,000 active; note: potency is the fitted concentration of half-maximal effect; % is set by controls: 0 for no effect and ±100 for the full control effect; nearly all actives have a fitted effect of over 55% in size
#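 Chicken DT40 Tdp1-/- cells stably complemented with human TDP1 were seeded at 400 cells/well in medium containing 20 nM camptothecin, exposed to pin-transferred compounds, and grown at 37 °C for at least 48 hr. Viability was read as ATP luminescence.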
# * hit, by the source's call; ? = inconclusive; nt = not tested or not shown; ! = not active in a repeat. In the library only some 16% were active in any assay of this set; here they are far more common. Unless noted, calls come from the whole dose curve; as a rule, active = well fitted curve in the direction sought with a large enough effect; inconclusive = small, poorly fitted or top-dose-only effect, or another doubt; inactive = no such curve, though single readings can be large; an effect the other way counts as inactive or inconclusive.
SMILES,miR-21 act,DT40 TDP1 no CPT,uPA generation,TDP1 inh,DT40 TDP1 CPT
CCN(CC)C(=O)CSc1nc2cc3c(cc2c(=O)n1Cc1ccc(C(=O)NCCc2ccc(OC)c(OC)c2)cc1)OCO3,15%,21µM*,nt,0%,13µM*
S=C(NC1CCCCC1)NC1CC2CCC(C1)N2Cc1ccccc1 (configuration not stated),3%,18µM*,-2%,4%,?
Clc1cccc(-n2ncc3c(NC4CCCCC4)ncnc32)c1,-13%,18µM*,nt,3%,?
O=c1cc(CSc2nc3ccccc3[nH]2)c2ccccc2[nH]1,-52%,-7%,nt,1%,0%
O=C(CSc1nc(N2CCCCC2)nc(N2CCCCC2)n1)N1CCN(c2ccccc2)CC1,-2%,16µM*,-3%,1%,23µM*
Cc1ccc(CNCCC2=CCCCC2)cc1,-21%,23µM*,nt,-7%,?
N#Cc1cnn(-c2nc3sc4c(c3c(=O)[nH]2)CCCC4)c1N,-9%,15µM*,2%,5%,21µM*
Cc1cc(S(=O)(=O)NCCc2ccccc2)ccc1-n1cnnn1,8%,-25%,0%,-13%,-25%
O=C(Nc1ccc(Br)cc1)c1cc(-c2ccncc2)nc2ccccc12,nt,16µM*,-11%,0%,?
CCOc1ccccc1OCC(=O)Nc1nnc(C)s1,-10%,-10%,15%,1%,-5%
CCN(CC)S(=O)(=O)c1cccc(C(=O)N[C@H](C(=O)Nc2nc3ccccc3s2)C(C)C)c1,-44%,15µM*,-16%,6%,?
O=C1NC[C@H](CCCCN2C[C@H](Cc3ccccc3)N(CCc3ccccc3)C(=O)C2=O)N(CCc2ccc(O)cc2)C1=O,nt,-11%,nt,nt,1%
CCC(=O)Nc1nc(C)c(-c2csc(Nc3ccc(C(=O)O)cc3)n2)s1,2%,-26%,2%,nt,-1%
O=C(NCc1ccccn1)c1cccs1,-13%,1%,nt,1%,1%
O=C(NCc1ccncc1)C1Cc2c(-c3ccc4c(c3)OCO4)ccnc2O1 (configuration not stated),nt,13µM*,nt,nt,?
O=c1[nH]c2ccc(NS(=O)(=O)c3ccc(F)cc3)cc2s1,-1%,?,nt,5%,0%
NC(=O)CC[C@@H]1NC(=O)C(Cc2ccc(O)cc2)NC(=O)c2cc([N+](=O)[O-])cc(F)c2NCCC[C@@H](C(N)=O)NC1=O (some centres not stated),-9%,nt,nt,1%,nt
CCOC(=O)c1cc(S(=O)(=O)Nc2cc(OC)ccc2OC)[nH]n1,12%,?,nt,-1%,?
CCOC(=O)N1CCN(C(=O)c2oc3ccc(S(=O)(=O)N4CCCCCC4)cc3c2C)CC1,2%,13µM*,-5%,8%,15µM*
CC(C)[C@H](NC(=O)c1ccccc1)C(=O)OCC(=O)NCCC1=CCCCC1,0%,?,-3%,1%,?
CCC(=O)N1CCc2cc(S(=O)(=O)NC(CC(C)C)C(=O)Nc3cc(C)ccc3OC)ccc21 (configuration not stated),-2%,?,nt,0%,18µM*
COc1cccc(NC(=O)C(=O)NCCc2ccc(F)cc2)c1,-64%,-17%,-2%,nt,0%
Cc1cc[n+](CC(=O)Nc2nc3ccccc3s2)cc1,-4%,8%,-1%,3%,7%
Cc1cccc(-n2ncc3c(N(C)C4CCCCC4)ncnc32)c1,-31%,?,1.4µM*,nt,?
Cc1cc(C)nc(NC(=NCCc2c[nH]c3ccccc23)NC(=O)Nc2cccc([N+](=O)[O-])c2)n1,0%,7.3µM*,0%,5%,13µM*
SMILES,miR-21 act,DT40 TDP1 no CPT,uPA generation,TDP1 inh,DT40 TDP1 CPT
Cc1cc(C)cc(C(=O)NC(CC(N)=O)c2ccc(N3CCN(c4ccccn4)CC3)c([N+](=O)[O-])c2)c1 (configuration not stated),-1%,-13%,-8%,nt,-3%
CCOc1ccccc1CNCCNC(=O)c1nonc1N,-2%,26µM*!,-2%,-2%,?
Cc1cc2c(cc1C)C(c1ccccc1F)CC(=O)N2 (configuration not stated),6%,?,-8%,nt,?
CC(C1CC1)N(Cc1ccccc1)C(=S)Nc1cccc(C(F)(F)F)c1 (configuration not stated),10%,?,-4%,3%,?
Oc1ccc(Nc2nc(-c3ccc4ccccc4c3)cs2)cc1,-1%,nt,nt,12%,nt
CCOc1ccc(S(=O)(=O)N2CCN(c3ccccc3OC)CC2)c2cccnc12,-10%,23µM*,-8%,9%,?
COc1ccc2cc3c(N)nn(C(=O)c4ccccc4Cl)c3nc2c1,?,?,5%,8%,1.6µM*
NC(=O)CSc1nnc(-c2cccs2)n1Cc1ccco1,0%,5%,13%,1%,12%
CCOc1ccccc1NS(=O)(=O)c1ccc2c(c1)CC(C)N2C(=O)C1CC1 (configuration not stated),4%,15µM*,nt,-10%,?
COc1ccc(OC)c(S(=O)(=O)n2nc(C)cc2C)c1,-3%,?,-1%,2%,6%
CC1CCN(c2ccccc2NC(=O)c2ccc([N+](=O)[O-])o2)CC1,4%,?,1%,nt,?
CC(=O)c1c(C)[nH]c(C(=O)CSc2nnc(NC3CC3)s2)c1C,nt,15µM*,0%,1%,?
Cc1coc2c1C(=O)C(=O)c1c-2ccc2c1CCCC2(C)C,-1%,1.3µM*,-30%,21%,0.82µM*
CCCOC(=O)c1ccc(-c2c(C)noc2-c2ccc(OC)cc2O)o1,29%,?,4%,1%,-29%
COc1ccc(C)cc1NC(=O)CSc1nc(=O)[nH]c2c1CCCC2,29%,?,nt,0%,?
COc1ccc2oc(-c3ccc(C)c(NC(=O)COc4cc(C)cc(C)c4)c3)nc2c1,-27%,5.2µM*,nt,1%,7.3µM*
O=C1O[C@@H]([C@H](O)CO)C(O)=C1O,nt,?,-9%,nt,21µM*
O=C(NCc1cccs1)C(=O)NCC1OCCCN1S(=O)(=O)c1ccccc1 (configuration not stated),-7%,?,-4%,6%,-15%
